From ChEMBL document CHEMBL3988442, “University of Dundee, Small-Polar-MMV Screening Library” (2021) come the findings set out here.

Hit rate of the full screen: of about 48,000 compounds, about 13,000 (27%) showed an effect of 50% or more. The list shows a part of the results.

This assay has as its system Wolbachia pipientis. The experiment in a line: Anti-Wolbachia Cell-Based Screen. Particulars: 5 µM. The format is functional. Also noted: scale not given: in the data most compounds retested in dose-response had high values.
For `COc1ccc(-c2cc(C(=O)Nc3nc[nH]n3)[nH]n2)cc1`, the “Percent Effect” value is on record as 117.7%.
The value for `CCNC(=O)N(C)Cc1ccc(SC)c(OC)c1` was -16.12%.
Next, `OCCOc1ccccc1CN1CCCC(O)(CO)C1` (stereo not given): 16.2%; `COc1cccc([C@@H]2N[C@H](c3nccs3)Cc3ccsc32)c1OC`: 146.2%.
Next, `Cc1cnn(C2CN(C(C)c3nc(-c4ccccc4)no3)C2)c1` (stereo not given): -0.8523%; `Cc1ccc(C2(C(=O)N3CCC(n4cc(C(C)O)nn4)CC3)CC2)cc1` (stereo not given): -9.43%.
For the compound `O=C(O)C(F)(F)F.O=C(O)C(F)(F)F.c1cncc(C2COC3(CCN(Cc4ccsc4)CC3)C2)c1` (stereo not given), the “Percent Effect” value is reported as 104.8%.
For `CS(=O)(=O)N1C[C@H](C(=O)Nc2cnccn2)C[C@H]2OCC[C@H]21`, the “Percent Effect” value was determined as -3.249%.
On to `CN1CCN(c2cc(CCNC(=O)C3CCC3)nc(C3CC3)n2)CC1`, for which the “Percent Effect” value is given as -16.77%.
Regarding `CC1CCC(NS(=O)(=O)CC(=O)NCC2CCC2)CC1` (stereo not given), the “Percent Effect” value amounted to 101.5%.
The value for `COc1ccc(CN2CCO[C@H]3CN(C4CCCC4)CC[C@H]3C2=O)cc1.O=C(O)C(F)(F)F` was 4.442%.
Next, `O=C(c1ccccn1)N1CC(S(=O)(=O)c2ccc(Cl)cc2)C1`: 113.3%; `NC(=O)NCC1CCCCN1C(=O)c1ccc(Cl)s1` (stereo not given): 6.082%.
Take `c1ccc(CN2CCC3(CC2)Nc2ccccc2CO3)cc1`: the “Percent Effect” value is recorded as 107.9%.
Next, `CC(=O)N1CCCN(CCCSCc2ccccc2)CC1`: -18.43%; `Cc1noc(C)c1-c1cnc(CC2CCN(C(=O)c3cc[nH]n3)C2)cn1` (stereo not given): -12.99%; `O=c1[nH][nH]cc1-c1ccnc(NCCN2CCCCC2)n1`: 112.5%.
The value for `CCN1CCOCC2(CCCN(C(=O)c3cccc(O)c3)C2)C1` (stereo not given) was 105.1%; that for `CC(C)(C)OC(=O)N1CCCc2ccc(NCc3cc[nH]c3)cc21` was -2.534%.
The value for `CC(C)C(NC(=O)Nc1ccccn1)c1cccs1` (stereo not given) was 56.05%; that for `COC(=O)C(C)CN(Cc1ccccc1)C(=O)CN1CCCNC1=O` (stereo not given) was -9.826%.
Take `Cc1cc(C(=O)N2CCCC(n3ccnc3)C2)c(C)n1C1CC1` (stereo not given): the “Percent Effect” value stood at 137.5%.
The value for `Cc1ccc2cccc(Oc3nc(C)c(C(=O)O)s3)c2n1` was 111%.
The value for `O=C(Nc1nncs1)c1ccc(-n2cnnn2)cc1` was -0.9565%; that for `COCCNC(=O)NC1(c2nc(-c3ccncc3)no2)CCCCC1` was -5.967%.
The value for `Cc1cc2c(=O)n(CCSc3ncn[nH]3)cnc2s1` was 95.33%; that for `Cn1cc(C(=O)N2CCCC(c3ncc[nH]3)C2)cn1` (stereo not given) was -9.118%; that for `CCCC(C#N)NC(=O)CCCOc1cccc(C(C)=O)c1` (stereo not given) was 17.87%.
With `CCC(C)N(Cc1ccncc1)Cc1ccccc1Cn1cccn1` (stereo not given), the “Percent Effect” value is 4.156%.
The value for `Cc1ccc(CNC(=O)NC2CCCN(c3ncccn3)C2)cn1` (stereo not given) was -0.9532%.
As to `Cc1ccccc1CCCN1C(=O)CC2(CCSC2)C1=O` (stereo not given), the “Percent Effect” value was 0.3605%.
The value for `CCC(=O)NC(C)c1ccccc1C` (stereo not given) was 111%.
Next, `CC(=O)N1CC[C@H]2[C@H](C[C@@H](CN3CCCC3)N2c2nccs2)C1.O=C(O)C(F)(F)F.O=C(O)C(F)(F)F`: 95.98%; `CN(C)Cc1cccc(C(=O)N2CCCC(n3cncn3)C2)c1` (stereo not given): 139.2%.
In the case of `COc1cccc(S(=O)(=O)NC(=O)CCC2CCCC2)c1`, the “Percent Effect” value was 93.05%.
The value for `CC(C)c1ncc(C(=O)N2CCOCC2CC(=O)c2ccco2)s1` (stereo not given) was 131.2%.
The value for `Cc1noc(C)c1CNc1cccc(C(=O)N(C)c2ccccc2)c1` was 8.742%.
As for `CC[C@H]1COCCN1C(=O)c1cnc(C(C)C)nc1C`, the “Percent Effect” value was -0.1974%.
Regarding `CS(=O)(=O)Cc1cccc(C(=O)NCC2Cc3ccccc3O2)c1` (stereo not given), the “Percent Effect” value is given as -6.812%.
The value for `N#CCCN(CC1CCCO1)C(=O)c1ccc(C#N)cc1` (stereo not given) was 122.3%; that for `Cc1noc([C@H]2C[C@H]3CN(C(=O)C4CCOCC4)CC[C@@H]3O2)n1` was -6.774%; that for `Cc1oc(-c2nc(C#N)c(N(C)C)o2)cc1S(=O)(=O)N1CCCC1` was 17.91%.
`CC(=O)NCCNC(=O)c1sccc1Br`: the “Percent Effect” value is 4.913%.
For `CC(=O)c1sc2nc3c(c(C(F)(F)F)c2c1N)CN(C(C)=O)CC3`, the “Percent Effect” value is recorded as -4.263%.
With `Cc1cc(CN(C)Cc2ncc(C(C)(C)C)o2)no1`, the “Percent Effect” value was 71.54%.
The value for `COCCNC(=O)N1CCOCC1c1c(C)nn(C)c1C` (stereo not given) was -9.833%; that for `CN1CCCN(C(=O)NCCNc2ncccc2C#N)CC1` was -11.99%; that for `O=c1n(Cc2cccc(F)c2)nc2ncccn12` was 124.9%.
The value for `Cc1ccc(S(=O)(=O)N2C[C@H](C3CC3)[C@@H](N)C2)cc1F` was -0.3318%; that for `CCC(CNS(=O)(=O)c1c[nH]cn1)Oc1ccccc1F` (stereo not given) was -7.945%; that for `CCOC(=O)N1CCC(NC(=O)Nc2cccnc2OCC)CC1` was 102.8%.
On to `COc1ccccc1CC(=O)NC(CC(=O)O)c1ccc(F)cc1` (stereo not given), for which the “Percent Effect” value is recorded as 7.485%.
For `O=C(Cc1cc2c(cc1Cl)OCCO2)N1CC[C@H](CO)[C@H](O)C1`, the “Percent Effect” value came to 7.536%.
For `O=C(C1CCC2(CCN(c3nncs3)CC2)CO1)N1CCCC1.O=C(O)C(F)(F)F` (stereo not given), the “Percent Effect” value was -6.023%.
As to `CCn1cc(C(=O)Nc2ccc(C)cc2C(=O)NC)cn1`, the “Percent Effect” value is recorded as -4.213%.
Take `CCn1cnnc1Cn1cccc(C(F)(F)F)c1=O`: the “Percent Effect” value is given as -0.03218%.
The value for `Cc1ccc(C(=O)N2CCc3ncc(Cn4cccn4)n3CC2)cn1` was 106.9%.
For `O=C(NCCCc1cccs1)N1CCCCC1CCO` (stereo not given), the “Percent Effect” value amounted to -11.71%.
The value for `Cc1nc(CCNC(Cc2ccncc2)C(F)(F)F)cs1` (stereo not given) was -2.78%.
Next, `Cc1ncccc1Oc1nccnc1C1CCN(C(C)C)CC1`: -4.012%.
Consider `Cc1nc(CN2CCN(c3ncnc4ccccc34)CC2)no1`, for which the “Percent Effect” value came out at -20.36%.
For the compound `O=C(c1c2c(N3CCOCC3)ncnc2n2ccccc12)N1CCCC1`, the “Percent Effect” value was -0.1651%.
The value for `COc1cccc(-c2noc(-c3ccc(NCC4CC4)nc3)n2)c1OC` was -9.972%; that for `CCCNC(=O)CNC(=O)CC1CCCc2cc(OC)ccc21` (stereo not given) was -20.04%; that for `O=C(NCc1ccco1)[C@@]12CCO[C@@H]1CCN(CCN1CCCC1)C2` was -0.5732%.
Consider `CN1CC(=O)N(c2cccc(F)c2)CC12CCN(Cc1ccsc1)C2.O=C(O)C(F)(F)F.O=C(O)C(F)(F)F` (stereo not given), for which the “Percent Effect” value is 7.196%.
The value for `Cc1cnc(N2CC[C@@]3(O)CCCC[C@H]3C2)nc1-c1ccnn1C` was -8.985%; that for `Cc1cccc(C(=O)Nc2cccc3c2CCCC3)n1` was -12.03%.
As to `Cc1nc[nH]c1CN1CCN(C(=O)c2cccs2)[C@H]2CS(=O)(=O)C[C@H]21`, the “Percent Effect” value was -2.944%.
For the compound `Clc1ccc(-c2c[nH]c([C@@H]3COCCN3)n2)cc1`, the “Percent Effect” value was found to be -8.999%.
Next, `O=c1[nH]nc2c(S(=O)(=O)N3CCCCC3)cccn12`: 132.6%.
Next, `COc1cc(C(=O)N2CCCS2(=O)=O)cc(Cl)c1OC`: 11.62%.
On to `O=C(CCC(=O)N1CCNC(=O)C1c1cccc(F)c1)NC1CCCC1` (stereo not given), for which the “Percent Effect” value is given as -14.56%.
The value for `O=C(Cn1cnc(NC(=O)CC2CCCC2)n1)NCc1ccccc1` was -4.841%; that for `CCc1nccn1-c1cncc(C2CCCN2Cc2ccccc2)n1` (stereo not given) was 119.3%.
The value for `COC1CCCN(C2CCN(c3cccc(-c4csc(C)n4)c3)CC2)C1` (stereo not given) was 10.88%.
As to `NC(=O)CCC(=O)N1CCc2[nH]nc(-c3ccc4c(c3)OCO4)c2C1`, the “Percent Effect” value was determined as -2.811%.
On to `CCC(Oc1ccc(N(C)S(C)(=O)=O)cc1)C(N)=O` (stereo not given), for which the “Percent Effect” value came out at 16.67%.
For the compound `CN1CCOCC12CCN(c1nncs1)CC2.O=C(O)C(F)(F)F.O=C(O)C(F)(F)F`, the “Percent Effect” value stood at 6.857%.
The value for `Cl.Cl.O=C([C@@H]1CSCN1)N1CCC2(CC1)CNCc1ccccc12` was -5.878%; that for `Cc1nn(C)c(C)c1CNCc1ccc(N2CCOCC2)nc1.Cl` was -2.34%; that for `CC(C)NC(=O)N1CCC2(C1)CN(c1ccsc1)C(=O)CN2C.O=C(O)C(F)(F)F` (stereo not given) was -13.82%.
The value for `Cc1ccc(Oc2nccnc2C2CCN(C(=O)C(C)(C)N)CC2)cc1` was 108.2%.
Take `O=C(NCCNc1ccc(C(F)(F)F)cn1)c1ccc(F)cc1Cl`: the “Percent Effect” value came to 145.5%.
The value for `Cc1ccc(N2CCC(C3CCN(CC(C)C)CC3)C2)nn1` (stereo not given) was -23.48%.
The value for `COCCNC(=O)c1ccoc1CN1c2ccccc2CC1C` (stereo not given) was -13.79%; that for `Cc1noc(NC(=O)c2ccc(C)c(F)c2)n1` was 6.644%; that for `O=C(CN1CCCCCC1=O)NC1CCc2nccn2C1` (stereo not given) was 0.7111%.
Next, `Cc1ncoc1C(=O)N1C[C@@H]2COC[C@]2(c2nnc(C3CC3)o2)C1`: 19.81%.
On to `Cc1cncc(C(=O)N2CCCC(C(=O)CCc3ccccc3)C2)c1` (stereo not given), for which the “Percent Effect” value was -18.81%.
Next, `Cn1nc(C(=O)N2CCOCC2)c2c1CN(CC1CC1)C2.O=C(O)C(F)(F)F.O=C(O)C(F)(F)F`: 102.2%; `O=C(NCc1cc(O)ncn1)C1COc2ccccc2C1` (stereo not given): -5.183%; `c1cnc2c(-c3nccn3C[C@@H]3CCCN4CCCC[C@H]34)cccc2c1`: 5.22%.
Next, `COCCNC(=O)NCc1cc(-c2ccncc2)n(C2CCCC2)n1`: 117.5%; `Cc1noc(C)c1CN1CCCC2(CCN(C(=O)N3CCOCC3)C2)C1` (stereo not given): 105.6%.
